# Columns and labels:
# Format in all cases: functional
# [1] = target: Solute carrier family 2, facilitated glucose transporter member 1 (Homo sapiens) (UniProt P11166); assay: ST_JUDE_LEISH: Cytotoxicity at 2uM final concentration against transgenic Leishmania Mexicana promastigotes LmGLUT1 that are glucose transport deficient and complemented with the human glucose transporter GLUT1. Activity is measured by DNA content using SYBR green in vitro
# [2] = target: Hexose transporter 1 (Plasmodium falciparum) (UniProt O97467); assay: ST_JUDE_LEISH: Cytotoxicity at 2uM final concentration against transgenic Leishmania Mexicana promastigotes LmPfHT that are glucose transport deficient and complemented with the Plasmodium falciparum hexose transporter. Activity is measured by DNA content using SYBR green in vitro
# [3] = target: Glucose transporter (Leishmania mexicana) (UniProt O61059); assay: ST_JUDE_LEISH: Cytotoxicity at 2uM final concentration against transgenic Leishmania Mexicana promastigotes LmGT2 that are glucose transport deficient and complemented with the L. Mexicana glucose transporter 2. Activity is measured by DNA content using SYBR green in vitro
# Sequence of Solute carrier family 2, facilitated glucose transporter member 1 (Homo sapiens) (P11166 whole entry): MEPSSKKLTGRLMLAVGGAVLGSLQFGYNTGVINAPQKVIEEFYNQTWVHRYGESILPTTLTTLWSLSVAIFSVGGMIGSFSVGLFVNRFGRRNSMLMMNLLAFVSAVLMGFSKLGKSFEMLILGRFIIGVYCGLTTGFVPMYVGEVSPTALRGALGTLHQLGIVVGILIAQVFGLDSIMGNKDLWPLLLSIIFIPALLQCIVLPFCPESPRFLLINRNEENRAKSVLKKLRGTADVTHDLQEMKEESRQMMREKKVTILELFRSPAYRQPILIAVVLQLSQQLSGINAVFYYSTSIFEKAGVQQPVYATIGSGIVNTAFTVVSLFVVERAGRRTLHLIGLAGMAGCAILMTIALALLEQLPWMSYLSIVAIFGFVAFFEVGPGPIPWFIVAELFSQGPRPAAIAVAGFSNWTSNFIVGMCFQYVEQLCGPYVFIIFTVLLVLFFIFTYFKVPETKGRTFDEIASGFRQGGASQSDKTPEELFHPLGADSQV
Structure (SMILES),inhibition [1],inhibition [2],inhibition [3]
Cc1ccc(C2(CN3CCC(NC(=O)c4cc[nH]n4)CC3)CCCCC2)cc1,0.21%,-1.4%,-0.05%
CCc1cc2c(Sc3nc4ccccc4[nH]3)ncnc2s1,0.94%,0.97%,-0.12%
CCC[C@@H]([C@@H](CC1CCCCC1)C(=O)N[C@H](C(=O)Nc1nccs1)C(C)(C)SCCOCCOCC)N(O)C=O,6.4%,5.16%,5.39%
COc1cc(CNCCCNc2nc3ncccc3[nH]2)c2[nH]cc(Br)c2c1,23.9%,43.1%,21.6%
CCCOc1cc(O)c(-c2[nH]nc(C)c2Oc2ccccc2)cc1CC,1.25%,-0.1%,-1%
Cc1cccc2nc(-c3ccc(-c4cccc(CNCCCN5CCCC5=O)c4)cc3)[nH]c12,7.98%,9.6%,8.02%
COc1ccc(Cl)cc1NC(=O)Nc1ccnc2ccccc12,14.6%,13.4%,6.32%
Cc1cc(NC(=O)c2cccs2)ccc1OC1CCN(Cc2ccccc2)C1 (stereo unspecified),0.25%,-0.44%,1.56%
O=C(NNC(=O)c1ccc(CCN2CCC(c3nc(COCC(F)(F)F)c(-c4ccc(F)cc4)o3)CC2)cc1)Nc1ccc(Oc2ccccc2)cc1,-0.99%,-0.56%,-0.09%
COc1cc2nc(NCC3CCN(c4nc(N)c5cc(OC)c(OC)cc5n4)CC3)nc(N)c2cc1OC,3.62%,2.73%,3.28%
CCN(CC)Cc1cc(NC(=O)c2ccccc2O)ccc1Oc1ccc(Cl)cc1,2.02%,0.32%,1.46%
CCn1c(-c2nc(-c3ccnc(N4CCN(C)CC4)c3)cnc2N)nc2cc(S(C)(=O)=O)ccc21,36.5%,45.3%,20.7%
Fc1ccc2[nH]c(-c3cccc(-c4ccc(CN5CCC(CCN6CCCCC6)CC5)cc4)c3)nc2c1,-0.64%,4.58%,10.4%
O=C(NCCN1CCCc2ccccc21)C1CCN(c2nc(-c3ccc(Cl)cc3)no2)CC1,1.63%,2.11%,-2.23%
O=C(Nc1cccc(-c2nn3ncccc3c2-c2ccnc(Nc3cccc(C(F)(F)F)c3)n2)c1)c1c(F)cccc1F,2.16%,3.08%,-0.92%
CCCCCCOc1ccc2ccccc2c1CNCCCCCCNCc1c(OCCCCCC)ccc2ccccc12,16.8%,21.5%,7.86%
NCC(=O)NC12CC3CC(CC(C3)C1)C2,1.01%,2.25%,1.66%
O=C(Nc1ccc(-c2ccc(-c3nc4ccccc4[nH]3)cc2)cc1)Nc1ccc(Cl)c(Cl)c1,3.78%,2.21%,-4.96%
CNC(=O)c1cc(F)c(F)cc1Nc1nc(Nc2cccc(CS(C)(=O)=O)c2)ncc1Cl,1.41%,1.35%,2.49%

Structure (SMILES),inhibition [1],inhibition [2],inhibition [3]
COc1ccc2nc3ccccc3c(NCCN3CCN(C)CC3)c2c1,7.5%,5.93%,4.16%
CCC(CC)CN1C(=O)C(C)(c2ccccc2)N=C1N (stereo unspecified),-1.13%,-0.03%,-1.23%
CCCCCN1CCC(NS(=O)(=O)c2ccc(C(=O)Nc3cccc(C(F)(F)F)c3)cc2)C1 (stereo unspecified),8.42%,2.22%,2.26%
CC1CCN(Cc2cccc(C(=O)NCc3ccc(F)c(-c4cccc(CN5CCN[C@@H](C)C5)c4)c3)c2)CC1,1.17%,0.82%,1.82%
CN(C)CCCNCc1ccc(-c2ccc(CNCCOc3ccccc3)cc2)cc1,2.4%,4.11%,2.46%
CCOc1ccc(C(C)NC(=O)C2COc3ccccc3O2)cc1OCC (stereo unspecified),2.23%,1.59%,2.93%
CN1CCN(Cc2ccc(-c3cc4c(Nc5ccc(OCc6cccc(F)c6)c(Cl)c5)ncnc4s3)[nH]2)CC1,12.7%,11.4%,8.25%
CCCCCCCCc1c(C)nc(C)c(Br)c1O,0.75%,-0.72%,-0.12%
CCC(C)CN1C(=O)C(c2ccccc2)(c2ccccc2)N=C1N (stereo unspecified),2.09%,2.72%,2.04%
CN1CCCC(CN2CCN(Cc3ccc(-c4cccc(-c5nc6ccccc6[nH]5)c4)cc3)CC2)C1 (stereo unspecified),3.67%,2.47%,3.47%
Cc1cc(N(C)C)nc(Nc2ccc(NC(=O)c3ccc(Br)o3)cc2)n1,7.73%,9.85%,3.96%
c1cc(-c2ccc(CN3CCCC3)cc2)cc(-c2nc3ccccc3[nH]2)c1,0.44%,1.4%,0.98%
COc1cc(C2NCC3(CCOCC3)c3cc4c(cc32)OCCO4)cc(OC)c1OC (stereo unspecified),10.2%,6.69%,7.63%
NCC1CCCN1Cc1cccc(-c2ccc(-c3nc4cc(C(F)(F)F)ccc4[nH]3)s2)c1 (stereo unspecified),1.28%,0.87%,0.38%
CCc1c(CCNCCCCCCNCCc2ccc(OC)cc2)ccc(OC)c1OC,5.63%,5.5%,5.8%
COc1ccc(CNCc2ccccc2)cc1-c1ccc(OC)c(S(=O)(=O)NCCN2CCCC2)c1,-0.27%,-0.09%,3.45%
Cc1cccc2nc(-c3ccc(-c4cccc(NC(=O)C(C)CN5CCN(C)CC5)c4)s3)[nH]c12 (stereo unspecified),11.7%,10.8%,10.3%
CCOC(=O)N(C)/N=C/[C@H](CCc1ccccc1)NC(=O)[C@H](CC(C)C)NC(=O)c1cc2cccc(OC)c2o1,5.68%,3.47%,5.24%
